From PubChem BioAssay

How the values were obtained:
[1] = system: Human papillomavirus type 1a protein E7 (residues 44-93); assay: small molecules binding HPV E7 44-93 – biochemical, small-molecule microarray, residues 44-93, 635 nm fluorescence, primary screen (AID 1108); details: fluorescence 635 nm, higher = more signal;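 note: E7 fragment applied at 1 µg/mL in TBST for 1 h at 4 C; score combines spot fluorescence with its signal to noise ratio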
[2] = hepatitis C replication reporter changes, two-sided – Huh7 cells, luciferase reporter, HCV replication inhibitor project, primary screen (AID 1109); details: Huh7 HCV replicon luciferase reporter, 48 h; higher = more signal;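 note: huh7 hepatoma cells harbouring a luciferase neomycin HCV replicon reporter; luciferase luminescence as measure of HCV replicon replication; test concentration not given here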
[3] = target: Left-right determination factor 2 (Homo sapiens) (UniProt O00292); assay: small molecules binding LEFTY2 protein – biochemical, small-molecule microarray, 635 nm fluorescence scan, primary screen (AID 1110); details: higher = more signal
Left-right determination factor 2 (Homo sapiens), sequence (O00292 whole entry, looked up): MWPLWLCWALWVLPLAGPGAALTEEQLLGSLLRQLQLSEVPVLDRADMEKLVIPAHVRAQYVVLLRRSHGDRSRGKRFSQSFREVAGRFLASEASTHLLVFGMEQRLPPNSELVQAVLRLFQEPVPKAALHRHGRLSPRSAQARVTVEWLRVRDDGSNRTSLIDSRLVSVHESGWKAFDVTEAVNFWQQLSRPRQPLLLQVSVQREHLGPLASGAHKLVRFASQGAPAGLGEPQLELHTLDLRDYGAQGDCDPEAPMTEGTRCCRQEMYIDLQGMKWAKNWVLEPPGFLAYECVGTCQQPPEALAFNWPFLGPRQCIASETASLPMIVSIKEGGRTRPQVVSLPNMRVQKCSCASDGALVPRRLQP

[4] = target: Calmodulin-1 (Homo sapiens) (UniProt P0DP23); assay: small molecules binding calmodulin-1 with EGTA – biochemical, small-molecule microarray, Cy5-labelled CALM1, profiling panel (AID 1111); details: Cy5-CALM1 binding fluorescence, higher = more signal;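 note: labelled calmodulin applied in Tris saline Tween buffer holding calcium plus EGTA and DTT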
[5] = target: Calmodulin-1 (Homo sapiens) (UniProt P0DP23); assay: small molecules binding Ca-loaded calmodulin-1 – biochemical, small-molecule microarray, Cy5-labelled CALM1, plus calcium, artefact control for SMM control-protein annotation, profiling panel (AID 1112); details: Cy5-CALM1 binding fluorescence, higher = more signal;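 note: score merges spot fluorescence with signal to noise from triplicate slides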
[6] = probe aWnt5a binding to arrayed compounds – biochemical, biotinylated probe, 635/667 nm fluorescence, primary screen (AID 1113); details: small-molecule microarray, higher = more signal;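 note: score merges 667 nm fluorescence intensity with signal-to-noise per printed feature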
[7] = probe aShh binding to arrayed compounds – biochemical, biotinylated probe, 635/667 nm fluorescence, primary screen (AID 1114); details: small-molecule microarray, higher = more signal;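 note: probe is biotin-labelled aShh protein from a stem cell growth factor screen; measures binding of labelled protein to compounds printed on the slide; score merges feature fluorescence at 667 nm with signal-to-noise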
[8] = probe aNog binding to arrayed compounds – biochemical, biotinylated probe, 635/667 nm fluorescence, primary screen (AID 1115); details: small-molecule microarray, higher = more signal;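 note: probe is biotinylated aNog protein used at 0.15 µg/mL for 1 h at 4 C; z-score combines 667 nm fluorescence of each spot with its signal to noise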
[9] = target: Torsin-1A-interacting protein 1 (Homo sapiens) (UniProt Q5JTV8); assay: compound microarray binding of lysate hLAP1 – cell lysate, small-molecule microarray, COS7 lysate, 635/667 nm fluorescence, primary screen (AID 1116); details: 635 nm fluorescence, higher = more signal
Torsin-1A-interacting protein 1 (Homo sapiens), sequence (Q5JTV8 whole entry, looked up): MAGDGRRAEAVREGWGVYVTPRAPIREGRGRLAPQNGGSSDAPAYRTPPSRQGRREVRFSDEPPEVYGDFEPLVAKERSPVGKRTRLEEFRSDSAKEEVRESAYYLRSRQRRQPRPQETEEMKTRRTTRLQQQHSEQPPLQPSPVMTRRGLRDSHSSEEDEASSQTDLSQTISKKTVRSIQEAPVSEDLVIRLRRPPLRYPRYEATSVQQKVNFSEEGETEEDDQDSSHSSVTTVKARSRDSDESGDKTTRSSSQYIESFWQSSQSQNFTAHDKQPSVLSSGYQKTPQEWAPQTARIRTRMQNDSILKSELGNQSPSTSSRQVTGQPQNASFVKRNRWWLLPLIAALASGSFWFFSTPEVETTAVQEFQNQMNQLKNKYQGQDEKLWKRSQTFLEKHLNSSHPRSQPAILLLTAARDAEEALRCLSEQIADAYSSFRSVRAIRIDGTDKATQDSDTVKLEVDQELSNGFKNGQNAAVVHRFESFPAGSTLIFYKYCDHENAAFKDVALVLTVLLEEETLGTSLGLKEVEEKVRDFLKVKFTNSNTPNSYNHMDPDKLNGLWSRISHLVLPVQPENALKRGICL

[10] = target: Alpha-bungarotoxin (Bungarus multicinctus) (UniProt P60615); assay: compounds binding labelled alpha-BTX control protein – biochemical, small-molecule microarray, Alexa647 label, 635/667 nm fluorescence, artefact control for SMM control protein annotation, profiling panel (AID 1117); details: alpha-BTX-A647 binding fluorescence, higher = more signal
Alpha-bungarotoxin (Bungarus multicinctus), sequence (P60615 whole entry, looked up): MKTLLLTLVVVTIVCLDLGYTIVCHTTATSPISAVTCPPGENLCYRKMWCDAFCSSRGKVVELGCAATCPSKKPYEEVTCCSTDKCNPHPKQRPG

| Compound | composite z-score [1] | z-score [2] | composite z-score [3] | composite z-score [4] | composite z-score [5] | composite z-score [6] | composite z-score [7] | composite z-score [8] | composite z-score [9] | composite z-score [10] |
| --- | --- | --- | --- | --- | --- | --- | --- | --- | --- | --- |
| C=C(COC)/C(=C/C[C@H](OC(=O)c1ccncc1)c1ccc(CO)o1)c1cc(C(=O)OC)ccc1OC | 0.822 | -0.718 | 0.208 | 0.0845 | -0.409 | -0.0107 | -0.0553 | -0.0446 | 0.0683 | 0.318 |
| CCOC(=O)NN=C1C[C@@H](O)[C@@H](O)[C@@H]2[C@@H]3C(=O)N(C[C@@H]4CCCO4)C(=O)[C@@H]3CC[C@@H]12 | 0.396 | 0.353 | 0.238 | -0.375 | -0.32 | -0.0721 | -0.273 | -0.0428 | 0.584 | -0.189 |
| COc1ccc(O[C@H]2C=C[C@@H](c3ccccc3)O[C@@H]2COC(=O)CCC(C)=NO[C@@H](C)c2cc(-c3c(C)cc(C)cc3C)no2)cc1 | -1.13 | -1.15 | -0.965 | -0.977 | -0.55 | -0.194 | 0.255 | -0.0207 | -1.16 | -0.707 |
| O=C1[C@H]2[C@H]3[C@H](O)[C@H](O)CC(=NOC[C@@H](O)COCc4ccco4)[C@H]3CC[C@H]2C(=O)N1C1CCCCC1 | -0.417 | -0.353 | 1.05 | -1.04 | -1.77 | -0.104 | -0.138 | -0.402 | -0.324 | -0.32 |
| O=C1[C@H]2[C@H]3[C@H](O)[C@H](O)CC(=NOCc4ccccc4)[C@@H]3CC[C@H]2C(=O)N1Cc1ccccc1 | 0.813 | 0.427 | 0.509 | 0.675 | -0.374 | -0.197 | 0.214 | 0.144 | 0.102 | 0.159 |
| CCCNC(=O)OC[C@H]1O[C@H](CCON=C[C@@H](OC)[C@H](C)C=CCC(=O)OC)C=C[C@@H]1Oc1ccc(OC)cc1 | 0.0209 | -1.72 | 0.453 | -1.81 | -0.848 | -0.119 | -0.01 | -0.318 | 0.322 | 0.908 |
| [N-]=[N+]=NCc1ccccc1C[C@]1(C(=O)NCc2ccccc2)N=C(c2ccc(OCCCO)cc2)O[C@H]1c1ccccc1N=[N+]=[N-] | 0.878 | -2.05 | -0.612 | 1.35 | 0.743 | 0.0068 | 0.162 | -0.716 | 0.855 | 0.947 |
| CCOC(=O)C[C@H]1[C@H](OC(=O)c2cc3ccccc3oc2=O)[C@@H](NC(=O)c2ccc3ccccc3n2)c2cc(OCCCO)ccc2N1C(=O)c1ccccc1 | 0.15 | -1.4 | 0.473 | 0.218 | 0.179 | 0.0374 | -0.138 | 0.108 | 1.12 | 0.593 |
| CO[C@H]1COC(=O)[C@H](C)COC(=O)CC=C[C@@H](C)[C@H](OC)COC(=O)CC=C[C@@H]1C | -0.797 | -0.265 | 1.15 | -0.556 | -1.28 | -0.0944 | -0.0709 | -0.158 | -0.0635 | -0.289 |
| O=C1[C@H]2[C@H]3[C@H](O)[C@H](O)CC(=NOCc4ccccc4)[C@@H]3CC[C@H]2C(=O)N1C1CCCCC1 | 0.422 | -1.11 | -0.102 | -0.161 | -0.408 | -0.206 | -0.265 | -0.169 | 0.467 | -0.0059 |
| CN(C)CCCNC(=O)[C@@H]1c2ccccc2C(=O)N(Cc2ccccc2)[C@H]1c1ccc(CO)cc1 | -0.176 | -1.24 | 0.186 | -0.177 | -0.981 | -0.0527 | -0.281 | 0.366 | -0.668 | -0.261 |
| CCOC(=O)C1=CC[C@H]2C(=O)N(CC)C(=O)[C@@H]12 | 1.19 | -2.13 | 0.444 | -0.322 | -0.485 | -0.0236 | 0.329 | -0.0184 | 0.184 | 0.431 |
| CCN1C(=O)[C@H]2[C@H]3[C@H](O)[C@H](O)CC(=NOC[C@@H](C)[C@H](OCc4ccccc4)C(C)C)[C@@H]3CC[C@H]2C1=O | 0.306 | -1.47 | 0.358 | 0.809 | 0.484 | -0.133 | -0.262 | 0.124 | 0.329 | 0.234 |
| O=C1NC(=O)C2C1C=CC(C(O)Cc1ccccc1)N2Nc1ccccn1 (stereo not given) | 0.555 | -0.377 | 0.185 | 0.0084 | -0.541 | 0.0328 | -0.0793 | 0.342 | 0.818 | 1.34 |
| CC1(C)OCC(C(O)C2=CCCCC2=O)CO1 (stereo not given) | 0.198 | -0.751 | 1.07 | 0.465 | -0.927 | 0.0244 | -0.276 | -0.158 | 0.5 | 1.16 |
| Cc1ccc(S(=O)(=O)N[C@@H]2COC(=O)[C@H](C)COC(=O)CC=C[C@H]2C)cc1 | -0.45 | 0.668 | 0.602 | -0.163 | -0.964 | -0.13 | -0.117 | -0.425 | 0.438 | 0.0762 |
| CO[C@H]1COC(=O)[C@@H]2CCCN2C(=O)CC=C[C@@H](C)[C@H](OC)COC(=O)CC=C[C@@H]1C | 0.589 | 1.34 | 1.47 | -2.29 | -2.06 | -0.117 | -0.0904 | -0.156 | -0.298 | -0.394 |
